# RORg inh = blocks mouse ROR gamma transcriptional activity; P51450; Potency, µM (series often up to 53.6 µM), for inactives: at the highest dose activity change, negative = inhibition, most hits filed as inhibitors; Drosophila S2 Gal4-RORgamma UAS-luciferase reporter, 20 h; 310,000 compounds, 5.4% hits; also: nearly all actives have a fitted effect of over 60% in size
# Target sequence (P51450 whole entry, looked up, the tested form may be a part): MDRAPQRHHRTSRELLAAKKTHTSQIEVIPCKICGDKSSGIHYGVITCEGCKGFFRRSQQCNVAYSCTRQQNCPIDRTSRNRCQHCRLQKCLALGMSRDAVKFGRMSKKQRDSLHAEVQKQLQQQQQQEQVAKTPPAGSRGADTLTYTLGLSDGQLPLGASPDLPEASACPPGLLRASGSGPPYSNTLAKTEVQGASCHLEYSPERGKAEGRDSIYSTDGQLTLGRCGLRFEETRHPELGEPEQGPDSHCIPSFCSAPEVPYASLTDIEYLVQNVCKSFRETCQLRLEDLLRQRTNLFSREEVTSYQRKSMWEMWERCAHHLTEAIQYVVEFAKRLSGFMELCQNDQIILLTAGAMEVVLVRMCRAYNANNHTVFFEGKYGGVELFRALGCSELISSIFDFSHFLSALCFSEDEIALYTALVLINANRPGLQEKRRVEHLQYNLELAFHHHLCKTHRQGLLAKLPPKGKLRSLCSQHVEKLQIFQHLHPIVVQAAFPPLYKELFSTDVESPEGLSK
#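 Luciferase reporter read in Schneider cells carrying Gal4-RORγ (mouse) and UAS-Photinus luciferase; cells given compound 1 h before 700 uM copper sulfate induction, then incubated 20 h at ambient temperature.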
# Luc counter = blocks Kinase-Glo luciferase, a counter-screen artifact; Q27757; Kinase-Glo luciferase, ATP luminescence, 8 min; Potency, µM (highest dose often 38.3 µM), for inactives: at the highest dose activity change, negative = inhibition, actives largely listed as inhibitors; 200,000 compounds, 0.28% hits; also: nearly all actives have a fitted effect of over 60% in size
#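 Recombinant Kinase-Glo luciferase, 10 uM ATP (linear range), luciferin; imidazole pH 7.2 / KCl / MgCl2 / Tween / BSA buffer; 8 min RT; luminescence.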
# VP16 counter = inhibits Gal4-VP16 luciferase reporter, ROR gamma counter-screen. Drosophila S2 Gal4-VP16 UAS-luciferase, luminescence, 20 h. AID 2546. 310,000 compounds, 3.5% hits. Potency, µM (top dose mostly 53.6 µM), without a hit: at the highest dose activity, negative = inhibition, usual class: inhibitors;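 also: Gal4-VP16 expression switched on by copper sulfate through the metallothionein promoter; nearly all actives have a fitted effect of over 50% in size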
# Numbers without * were called inactive; ? = inconclusive; · = not tested or not shown; [ ] = another dose, or the depositor's remark. An excerpt weighted towards active compounds, which were near 6.2% of everything screened. Calls follow the shape of the dose curve; as a rule, active = well fitted curve in the direction sought with a large enough effect; inconclusive = small, poorly fitted or top-dose-only effect, or another doubt; inactive = no such curve, though single readings can be large; an effect the other way counts as inactive or inconclusive. % is scaled to controls: 0 for no effect and ±100 for the full control effect; potency is read from the fitted curve at half-maximal effect.
SMILES,RORg inh,Luc counter,VP16 counter
C=CC[n+]1c(-c2ccc(OC)c(OC)c2)csc1NNC(=O)Nc1ccccc1,10µM*,-3%,?
O=C(CCCC(=O)N(CC(=O)NC1CCCCC1)c1ccccc1F)Nc1ccccn1,21%,·,7%
Cc1ccc(NC(=S)Nc2ccc(S(=O)(=O)N3CCOCC3)cc2)cc1S(=O)(=O)N1CCOCC1,36%,1%,-2%
O=C(Nc1ccccc1)N1CCn2c1nc1ccccc12,30%,3%,0%
CCCC(=O)C1=C(O)C(c2cccc(Oc3ccccc3)c2)CCC1=O (stereo unspecified),13µM*,1%,?
CC(C)Nc1ccc(C(CC(N)=O)NC(=O)Cc2ccc(Br)cc2)cc1[N+](=O)[O-] (stereo unspecified),29%,·,0%
O=C(NC(=S)N1CCN(c2ccccc2)CC1)c1ccc(S(=O)(=O)N2CCOCC2)cc1,0.71µM*,·,0.63µM*
Cc1ccccc1C(=O)NNC(=O)C12CC3CC(CC(C3)C1)C2,7%,-2%,9%
CCC(C)(C)n1nnnc1CN1CCN(C(c2ccccc2)c2ccccc2)CC1,34%,0%,-13%
COC(=O)c1ccc2c(=O)n(CCO)c(=S)[nH]c2c1,-37%,-2%,-8%
O=C(c1ccc(Br)cc1)N(Cc1nc2ccccc2c(=O)[nH]1)C1CCCC1,16µM*,-2%,?
N#CC(=C1N=c2ccccc2=N1)c1c(O)[nH]c2ccccc12,?,-7%,?
CCOC(=O)Nc1nnc(-c2ccccc2OC)s1,?,1%,-2%
O=C(Nc1cccc(Cl)c1)c1cc(S(=O)(=O)NCCc2ccc(Cl)cc2)ccc1F,?,-2%,10µM*
C=CCSc1nc(-c2ccc(OC)cc2)c(C#N)c(=O)n1CC=C,19%,2%,-9%
CCOC(=O)c1ccc2nc(Nc3nc4ccc(F)cc4s3)sc2c1,0.79µM*,2%,-18%
CCc1ccc(Nc2cc(C)nc3ncnn23)cc1,-16%[1.91 µM],·,-2%
S=c1[nH]nc(-c2cc(-c3ccccn3)nc3ccccc23)o1,5µM*,·,0%
CCOCCCNC(=S)NCCCNc1nc2ccc(C)cc2cc1C#N,6.3µM*,4%,-2%[10 µM]
O=C(Nc1nccs1)c1cc(S(=O)(=O)N2CCCCC2)ccc1Cl,-36%,-3%,-16%
CCOc1ccccc1NC(=S)N1CCN(c2ccc(O)cc2)CC1,-15%,·,17%
CC(C)N=C1NN=C(c2cccs2)CS1,13µM*,?,-22%
OC(C#Cc1ccccn1)c1cccs1 (stereo unspecified),10µM*,-15%,4.5µM*
CC(C)Cn1c(C(C)C)nc([N+](=O)[O-])c1S(=O)(=O)c1ccc(F)cc1,11µM*,1%,?
CC1(C)CC(=O)c2cc(NC(=O)c3ccccc3)c(=O)oc2C1,37%,·,14%
SMILES,RORg inh,Luc counter,VP16 counter
CN(Cc1c(C(=O)N/N=C/c2cccc(O)c2)nnn1-c1nonc1N)c1ccccc1,11%,·,6%
CC1C/C(=N\NC(N)=S)c2cc(Cl)ccc2S1 (stereo unspecified),0.63µM*,·,2µM*
CN1CCN(CC(=O)N2CCn3c4c(c5cc(C6CCCCC6)ccc53)CCCC42)CC1 (stereo unspecified),2.2µM*,5%,?
CCN(CC)S(=O)(=O)c1ccc(N=Nc2c(C)[nH]n(C(N)=S)c2=O)cc1,0.05µM*,1%,0.013µM*
Cc1cccnc1NC(=O)c1cccc(S(=O)(=O)N2CCCc3ccccc32)c1,11µM*,·,?
CCc1ccc(C(=O)NC(=S)Nc2ccc3c(c2)OCCO3)cc1,7.1µM*,3%,7.1µM*
CCN(CC(=O)NCc1ccc(F)cc1)CC(=O)Nc1ccccc1-c1ccccc1,?,-2%,-11%[10 µM]
COc1ccc(-n2c(=O)c3ccccc3c3ccccc3c2=O)c(OC)c1,3%,1%,3%
Cc1cccc(OCC(=O)N/N=C\c2cccn2C)c1C,?,-4%,-2%
Cc1ccc(-c2csc(N3CCN(c4cc5c(cc4Cl)nc(C)n5CCN4CCCCC4)CC3)n2)cc1,11µM*,·,?
O=C(N/N=C/c1ccc[nH]1)c1ccc2c(c1)OCO2,?,-11%,-27%
COC(=O)c1ccccc1NC(=O)CSc1nc2ccccc2c(=O)[nH]1,24%,2%,13%
COc1ccc(NS(=O)(=O)c2cccc(C(=O)N/N=C/c3cccs3)c2)cc1,-11%,-7%,-18%
COc1ccc(C(=O)C2CCCN(C(=O)c3ccc4nccnc4c3)C2)c(C)c1 (stereo unspecified),13%,·,5%
CCOC(=O)C1CCN(Cc2cn(C)nc2-c2ccc(Oc3ccccc3)cc2)CC1,-21%,·,0%
COc1ccc(C(=S)NCS(=O)(=O)c2ccc(C)cc2)cc1,16µM*,11%,?
Cc1ccc(-c2[nH]c3ccccc3c2C(C[N+](=O)[O-])c2ccco2)cc1 (stereo unspecified),3%,-1%,22µM*
Cc1ccc(N(CC(=O)NC2CCCC2)C(=O)CNC(=O)c2cccs2)cc1F,-5%,·,0%
COc1ccc(NC(=S)Nc2ccccc2)cn1,-12%,-2%,26%
Cc1c(Cl)cccc1NC(=S)N(CCCN1CCOCC1)Cc1cccs1,10µM*,0%,?
CC(=O)Nc1ccc(/C=C/C(=O)c2ccc3c(c2)OCCO3)cc1,?,·,-17%
CNC(=S)NC1CC2CCC(C1)N2Cc1ccccc1 (stereo unspecified),-14%,-2%,0%
COc1cc(C(=O)ON=C2C=C(C)C(=O)C(C)=C2)cc(OC)c1OC,-36%,-4%,-3%
Cc1ccc(C(=O)NC(=C(Cl)Cl)S(=O)(=O)c2ccccc2)cc1,-10%,3%,-11%
O=C(OC1CCOC1=O)c1cccc(S(=O)(=O)Nc2cccc(Cl)c2)c1 (stereo unspecified),32%,-1%,0%
SMILES,RORg inh,Luc counter,VP16 counter
CC(=O)Nc1ccc(SCCC2CCCCN2C)cc1 (stereo unspecified),17%,·,3%
CC1C(=O)C(C)C(c2ccc3c(c2)OCO3)NC1c1ccc2c(c1)OCO2 (stereo unspecified),-19%,·,1%
N#Cc1c(N)sc(=S)c2c1CCCC2,-13%,1%,9%
CC1CCCCC1NC(=O)CCCn1c(=S)[nH]c2ccccc2c1=O (stereo unspecified),?,-2%,12%
OCCCNC(=S)Nc1ccc2nc(-c3ccccn3)c(-c3ccccn3)nc2c1,40%,-2%,1%
CCCN(CCC)C(=O)c1ccc2c(c1)N(CC)C(=O)c1ccccc1S2(=O)=O,21%,·,5%
Cc1ccc(C(=O)Nc2cccc(C(=O)O)c2)cc1,5µM*,-18%,18µM*
CCOC(=O)C=C(C(=O)OCC)C(=O)OCC,-27%,·,4%
CC(C)=CCCC(C)CN1CCC(N2CCC(C(=O)N3CCCC3)CC2)CC1 (stereo unspecified),?,-1%,-17%
Cc1noc(C)c1-c1ccc2ncnc(NCc3ccccc3)c2c1,2.8µM*,-3%,-10%
CCOC(=O)c1c(N2C(=O)C=CC2=O)sc(C)c1C,4.5µM*,1%,-11%[0.365 µM]
Cc1ccc(NC(=O)C(=O)NCCc2c[nH]c3ccccc23)c(C)c1,-3%,1%,-3%
